This note sets out measurements from ChEMBL document CHEMBL4513216, “Probing the Open Global Health Chemical Diversity Library for Multistage-Active Starting Points for Next-Generation Antimalarials” (ACS Infect Dis, 2020).

In all, about 69,000 compounds went through this assay and about 8,600 (12%) showed an effect of 50% or more. This excerpt belongs to a sample that is enriched for strong results.

The subject of the assay is Plasmodium berghei. The assay is described as follows: Screen against P. berghei liver stage (PbLuc), transformed with Luciferase, at 10uM. The format is functional, HepG2. As to conditions: tested at 10 uM.
In the case of `NC(=O)COc1cccc(Cn2cccn2)c1`, the INHIBITION worked out at -24.9%.
The figure for `CCN(CC)Cc1ccc(C(=O)N2CCCC2Cn2cc(C)cn2)o1` (centres undefined) is -4.3%; for `CS(=O)(=O)c1cn[nH]c1C1CCCCN1C(=O)c1cnccn1` (centres undefined) it is -21.4%.
The figure for `CCn1nc2c(cc1=O)CN(CC(=O)Nc1nc(C)c(C)s1)CC2` is -0.188%.
The figure for `CC(=O)c1cccc(NC(=O)Cn2cc(I)cn2)c1` is -1.58%; for `O=C(Cn1cccn1)Nc1ccc(N2CCCCC2)cc1` it is 50.2%; for `Cn1cc(-c2cc(-c3cnn(C)c3)n(CC(=O)NC3CC3)n2)cn1` it is 44.3%.
On to `COc1cccc([C@H]2CN(C(=O)c3cc(C)on3)C[C@@H]2N)c1`, for which the INHIBITION is 23.5%.
For the molecule `CN(C)c1nc2c(c(N3CCC4(CC3)CNC(=O)C4)n1)CCCC2`, the INHIBITION is 84.5%.
The figure for `CCCn1nc(C(=O)N(C)Cc2cnn(C)c2)ccc1=O` is 48.7%; for `COCCn1c2c(ccc1=O)CCN(C(=O)Cc1ccsc1)CC2` it is 27.5%.
Consider `CC1CCN(C(=O)C2CCCN(C(=O)Nc3ccccn3)C2)CC1` (centres undefined), for which the INHIBITION worked out at 89.6%.
Under `c1cc(C2CN(C3CCCCC3)C2)n[nH]1` stands 15.92%; under `CC(C)(C)n1cc(C(=O)N2CCN(Cc3ccncc3)CC2)cn1`, 24.15%.
The figure for `CN1CCO[C@@H]2CN(S(=O)(=O)c3cccs3)CC[C@@H]2C1` is 28.5%; for `CN(Cc1cccnc1)C1CC2(CCN(Cc3cccnc3)CC2)C1` it is 70.7%; for `CC(C)=CCN1C[C@@H]2CC[C@H]1CN(CCC(=O)NCc1ccco1)C2` it is 29.7%.
Under `CN(C)CCO[C@H]1CN(Cc2cccc(C#N)c2)[C@@H]2COC[C@H]12` stands -46.9%.
On to `CN(Cc1ccc(C#N)cc1)Cc1noc(C(C)(C)C)n1`, for which the INHIBITION was 53.5%.
Take `CCOc1cc(CNC(=O)NCc2nc(C)c(C)s2)ccn1`: the INHIBITION was 30.1%.
The figure for `Cc1nnc(N2CCCC3(CN(Cc4ccncc4)CCO3)C2)o1` (centres undefined) is 10.1%; for `COc1c(C)cnc(CN2CCOC(Cn3cncn3)C2)c1C` (centres undefined) it is 2.97%; for `COc1ccc(F)cc1CN1CCC(O)(CN2CCCCC2)C1` (centres undefined) it is 16.1%.
For the molecule `Cc1nn(CCO)cc1CN1CCCC1c1nc2c(C)cccc2[nH]1` (centres undefined), the INHIBITION is 71.1%.
As for `CC(C)[C@H](NS(C)(=O)=O)C(=O)NCc1cc(-c2ccco2)n[nH]1`, the INHIBITION came to 23.4%.
The figure for `Cc1cc(CN2CCCC(NS(C)(=O)=O)C2)ccc1-n1cncn1` (centres undefined) is -3.14%; for `COCCN(CCOC)C(=O)c1cnn(C)c1-n1c(C)ccc1C` it is 42.1%; for `c1cnnc(N[C@@H]2CC[C@@H]3CN(Cc4c[nH]c5ccccc45)C[C@@H]32)c1` it is 31.6%.
Under `CCn1cc(NC(=O)c2cccc(CN3C[C@@H](C)O[C@@H](C)C3)c2)nn1` stands 81.3%; under `Cc1ccccc1CC(=O)N1CCOCC1c1c(C)n[nH]c1C` (centres undefined), 41.65%; under `CSCC(=O)N1CCN(CC(O)C(C)(C)C)CC1` (centres undefined), 60.9%.
Under `CN(C)C(=O)[C@H]1C[C@H]2OCC[C@H]2N(CCOc2ccc(Cl)cc2)C1` stands 1.48%; under `CN(Cc1cccc(O)c1)Cc1cnn(C)c1`, 10%; under `CC(c1nc(C2CC2)no1)N(C)Cc1ccc(Cl)cc1` (centres undefined), 43.1%.
On to `CS(=O)(=O)NC[C@H]1OC[C@H]2CN(Cc3ccsc3)CC[C@H]21`, for which the INHIBITION is reported as -24.1%.
Under `O=C(Cc1ccccn1)N1CCN(C(=O)CC2CCCC2)CC1` stands 3.73%; under `Cc1n[nH]c2c1C(c1cnn(C)c1)SCC(=O)N2` (centres undefined), -2.37%; under `CC(C)COC1CCN(S(=O)(=O)Cc2cccc(F)c2)CC1`, 20.9%.
Under `O=c1[nH]c(NCCO)nc2c1C1(CCCCC1)Cc1ccccc1-2` stands 66.5%; under `CN1CCN(C(=O)Cc2ccc(F)cc2)Cc2cccnc21`, -69.9%; under `Fc1ccc(CN2Cc3nccn3CC(CN3CCOCC3)C2)cc1` (centres undefined), 32.2%.
On to `CCCNC(=O)COc1cc(C)c2c(C)nn(-c3ccccc3)c2n1`, for which the INHIBITION is 31.3%.
The figure for `c1cc(CNCC2OCCc3cn(CC4CC4)nc32)cs1` (centres undefined) is 20.9%; for `Cc1nc(C)n(CC2CN(Cc3cccnc3)Cc3nccn3C2)n1` (centres undefined) it is 25.1%.
Under `CCc1cc(CNC(=O)Nc2cc(F)cc(N3CCCC3)c2)on1` stands 38.3%.
The figure for `Clc1ccc(CN2CCCC2Cn2cncn2)c2ncccc12` (centres undefined) is 23.45%; for `O=C(Nc1ccccc1F)N1CCN(Cc2noc(C3CC3)n2)CC1` it is 11.8%.
For the molecule `CS(=O)(=O)NCC1CCCN(C(=O)COCC2CC2)C1` (centres undefined), the INHIBITION is 48.1%.
Under `O=C(C1CC1)N1C[C@H]2CCCN(S(=O)(=O)c3cccc(F)c3)[C@H]2C1` stands 26.97%; under `CN1C(=O)CC(C(=O)O)C12CCN(c1ccc3cccc(Cl)c3n1)CC2` (centres undefined), -0.273%.
The figure for `CCc1nccn1C1CCCN(C(=O)c2ccc3nnc(C)n3c2)C1` (centres undefined) is -6.44%; for `CC(C)CC(=O)N1CC(=O)c2sc(Nc3ccc(C#N)cc3)nc2C1` it is 79.7%.
Under `CN1CCOC(CNCc2coc(-c3ccccc3)n2)C1` (centres undefined) stands 22.5%; under `Cc1cc2nc(C(C)C)cc(N(C)CC3CCCN3C)n2n1` (centres undefined), 33%.
For `CCc1cnc2c(c1Nc1ccccc1OC)c(=O)n(C)c(=O)n2C`, the INHIBITION stood at 15.4%.
Under `CN(C(=O)Cc1c[nH]c2ccccc12)C1CCN(c2ccccn2)CC1` stands 53.8%; under `O=C(CCO)N[C@H]1CN(CC2CCC2)C[C@@H]1c1ccccc1`, -13.1%.
Under `Cc1c(Br)cccc1S(=O)(=O)NCc1ccnn1C` stands 37.1%; under `Cc1cc(C(=O)NCc2c(C)nn(C)c2C)nc(N2CCCC2)n1`, -31.4%.
`O=c1[nH]c2c(c(=O)n1C1CCCCC1)CCC2NCc1ccccc1` (centres undefined): the INHIBITION stood at 52.1%.
The figure for `COC(=O)CNC(=O)c1ccn(-c2ccc(Cl)c(Cl)c2)n1` is 51.6%; for `CN(C)CCN1CCOCC2(CCCN(C(=O)c3cccc(O)c3)C2)C1` (centres undefined) it is 4.61%; for `COc1cc(C(=O)N2CCCC(n3cncn3)C2)ccc1C` (centres undefined) it is -16%.
For `Cc1nccn1-c1ccc(=O)n(CCNC(=O)c2c(F)cccc2Cl)n1`, the INHIBITION worked out at 6.67%.
As for `Cc1noc(C)c1C(=O)N1CC[C@]2(C[C@@H](OCc3cccnc3)CO2)C1`, the INHIBITION was 10.1%.
Under `CC[C@@H](C)[C@@H](N)C(=O)Nc1cccc(-c2cnc(N)nc2)c1` stands 17.4%; under `Cn1cc(CN2C[C@H]3CCC[C@@]3(COc3ccccn3)C2)cn1`, 67.5%; under `Cc1csc(CN2CC(CO)Oc3ccccc32)n1` (centres undefined), 24.3%.
In the case of `O=C(Nc1ccccc1OCCc1ccccn1)N1CCOCC1`, the INHIBITION is given as -98.1%.
